# Data reported in PubChem BioAssay AID1159580 (chemical genetic matrix, 2015).
# The whole screen tested about 5,500 compounds, of which about 2,000 (36%) were called active. Inconclusive results (about 18%) are left out. Some of the results follow. Values without a mark were called inactive. Cut-off read from the data, not from the text of the source: active = normalized growth mostly below about 0.91 (no sharp cut-off); inconclusive = no clear call, values can overlap the other calls; inactive = mostly above about 0.92.
# Experiment: chemical genetic growth profiling, strain panel (AID 1159580);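 note: tested at 20 µM; growth read once vehicle control cultures reached saturation at 30 °C; 1 = growth at the plate median or of vehicle wells; lower values mean less growth of the strain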
# Conditions: S. cerevisiae deletion strains, growth OD
compound,measurement,setting,value
CC[C@H](C)C(=O)O[C@H]1CCC=C2C=C[C@H](C)C(CCC3C[C@@H](O)CC(=O)O3)[C@H]21 (stereo partly drawn),normalized growth,"locus YAL021C, strain ccr4, active compounds read low",0.894 (active)
same,normalized growth,"locus YAL026C, strain drs2, active compounds read low",1.02
same,normalized growth,"locus YAL030W, strain snc1, active compounds read low",0.997
same,normalized growth,"locus YBL061C, strain skt5, active compounds read low",1.01
same,normalized growth,"locus YBR009C, strain hhf1, active compounds read low",1
same,normalized growth,"locus YBR021W, strain FUR4, active compounds read low",0.958
same,normalized growth,"locus YBR023C, strain chs3, active compounds read low",1.01
same,normalized growth,"locus YBR171W, strain sec66, active compounds read low",1.02
same,normalized growth,"locus YBR229C, strain ROT2, active compounds read low",0.983
same,normalized growth,"locus YBR231C, strain swc5, active compounds read low",0.95
same,normalized growth,"locus YBR279W, strain paf1, active compounds read low",1
same,normalized growth,"locus YCL011C, strain gbp2, active compounds read low",1.01
same,normalized growth,"locus YCL016C, strain dcc1, active compounds read low",0.997
same,normalized growth,"locus YCL029C, strain bik1, active compounds read low",0.969
same,normalized growth,"locus YCL061C, strain MRC1, active compounds read low",1
same,normalized growth,"locus YCL069W, strain vba3, active compounds read low",1
same,normalized growth,"locus YCR088W, strain abp1, active compounds read low",1.01
same,normalized growth,"locus YDL005C, strain med2, active compounds read low",0.988
same,normalized growth,"locus YDL035C, strain GPR1, active compounds read low",0.981
same,normalized growth,"locus YDL040C, strain nat1, active compounds read low",1
same,normalized growth,"locus YDL074C, strain BRE1, active compounds read low",0.957
same,normalized growth,"locus YDL101C, strain DUN1, active compounds read low",0.989
same,normalized growth,"locus YDL134C, strain PPH21, active compounds read low",1.01
same,normalized growth,"locus YDL185W, strain tfp1, active compounds read low",0.978
same,normalized growth,"locus YDL192W, strain arf1, active compounds read low",0.972
same,normalized growth,"locus YDR001C, strain nth1, active compounds read low",1
same,normalized growth,"locus YDR069C, strain doa4, active compounds read low",1.01
same,normalized growth,"locus YDR101C, strain arx1, active compounds read low",0.974
same,normalized growth,"locus YDR137W, strain rgp1, active compounds read low",1.39 [resistant] (active)
same,normalized growth,"locus YDR150W, strain NUM1, active compounds read low",0.997
same,normalized growth,"locus YDR159W, strain sac3, active compounds read low",1.04
same,normalized growth,"locus YDR162C, strain NBP2, active compounds read low",0.987
same,normalized growth,"locus YDR195W, strain ref2",1
same,normalized growth,"locus YDR297W, strain sur2, active compounds read low",1
same,normalized growth,"locus YDR318W, strain mcm21, active compounds read low",0.992
same,normalized growth,"locus YDR334W, strain swr1, active compounds read low",0.997
same,normalized growth,"locus YDR335W, strain msn5, active compounds read low",0.999
same,normalized growth,"locus YDR388W, active compounds read low",0.981
same,normalized growth,"locus YDR392W, strain spt3, active compounds read low",0.989
same,normalized growth,"locus YDR502C, strain sam2, active compounds read low",1.02
same,normalized growth,"locus YEL003W, strain gim4, active compounds read low",1.02
same,normalized growth,"locus YEL037C, strain rad23, active compounds read low",1
same,normalized growth,"locus YEL061C, strain CIN8 (second series), active compounds read low",0.999
same,normalized growth,"locus YEL061C, strain CIN8, active compounds read low",0.99
same,normalized growth,"locus YER015W, strain faa2, active compounds read low",1.01
same,normalized growth,"locus YER016W, strain bim1, active compounds read low",0.999
same,normalized growth,"locus YER110C, active compounds read low",0.968
same,normalized growth,"locus YER111C, strain swi4, active compounds read low",0.995
same,normalized growth,"locus YER155C, strain BEM2 (second series), active compounds read low",1.02
same,normalized growth,"locus YER155C, strain BEM2, active compounds read low",0.967
same,normalized growth,"locus YER167W, strain BCK2, active compounds read low",0.99
same,normalized growth,"locus YFR010W, strain ubp6, active compounds read low",1.03
same,normalized growth,"locus YGL078C, strain dbp3, active compounds read low",0.971
same,normalized growth,"locus YGL086W, strain mad1, active compounds read low",0.956
same,normalized growth,"locus YGL167C, strain pmr1, active compounds read low",0.996
same,normalized growth,"locus YGL173C, strain kem1, active compounds read low",1.01
same,normalized growth,"locus YGL227W, strain vid30, active compounds read low",1
same,normalized growth,"locus YGL240W, strain doc1, active compounds read low",1.02
same,normalized growth,"locus YGL248W, strain PDE1, active compounds read low",0.998
same,normalized growth,"locus YGL253W, strain hxk2, active compounds read low",1.01
same,normalized growth,"locus YGR135W, strain pre9, active compounds read low",1
same,normalized growth,"locus YGR252W, strain gcn5, active compounds read low",1.03
same,normalized growth,"locus YHR013C, strain ard1, active compounds read low",0.947
same,normalized growth,"locus YHR027C, strain rpn1, active compounds read low",1.02
same,normalized growth,"locus YHR030C, strain SLT2, active compounds read low",0.982
same,normalized growth,"locus YHR079C, strain IRE1 (second series), active compounds read low",0.98
same,normalized growth,"locus YHR094C, strain hxt1, active compounds read low",0.981
same,normalized growth,"locus YHR129C, strain ARP1, active compounds read low",0.987
same,normalized growth,"locus YHR142W, strain chs7, active compounds read low",1.01
same,normalized growth,"locus YHR200W, strain rpn10, active compounds read low",0.978
same,normalized growth,"locus YIL066C, strain RNR3, active compounds read low",0.989
same,normalized growth,"locus YIL073C, strain SPO22, active compounds read low",0.975
same,normalized growth,"locus YIL125W, strain kgd1, active compounds read low",0.99
same,normalized growth,"locus YIR030C, strain dcg1, active compounds read low",0.981
same,normalized growth,"locus YJL092W, strain hpr5, active compounds read low",1.01
same,normalized growth,"locus YJL095W, strain BCK1 (second series), active compounds read low",1.01
same,normalized growth,"locus YJL095W, strain BCK1, active compounds read low",1.03
same,normalized growth,"locus YJL115W, strain asf1, active compounds read low",1
same,normalized growth,"locus YJL129C, strain trk1, active compounds read low",1.04
same,normalized growth,"locus YJL134W, strain LCB3, active compounds read low",0.977
same,normalized growth,"locus YJL154C, strain vps35, active compounds read low",1
same,normalized growth,"locus YJL164C, strain tpk1, active compounds read low",1.01
same,normalized growth,"locus YJL166W, strain qcr8, active compounds read low",1.02
same,normalized growth,"locus YJL168C, strain set2, active compounds read low",0.975
same,normalized growth,"locus YJL187C, strain SWE1 (second series), active compounds read low",0.994
same,normalized growth,"locus YJL187C, strain SWE1, active compounds read low",1
same,normalized growth,"locus YJR043C, strain POL32, active compounds read low",0.978
same,normalized growth,"locus YKL009W, strain mrt4, active compounds read low",0.864 (active)
same,normalized growth,"locus YKL068W, active compounds read low",0.987
same,normalized growth,"locus YKL085W, strain MDH1 (second series), active compounds read low",0.966
same,normalized growth,"locus YKL085W, strain MDH1, active compounds read low",0.966
same,normalized growth,"locus YKL160W, strain elf1, active compounds read low",1.01
same,normalized growth,"locus YKL190W, strain CNB1, active compounds read low",0.993
same,normalized growth,"locus YKR001C, strain vps1, active compounds read low",0.973
same,normalized growth,"locus YKR026C, strain gcn3, active compounds read low",0.981
same,normalized growth,"locus YKR091W, strain srl3, active compounds read low",1
same,normalized growth,"locus YLL001W, strain dnm1, active compounds read low",1.01
same,normalized growth,"locus YLL026W, active compounds read low",1.01
same,normalized growth,"locus YLL041C, strain sdh2, active compounds read low",1
same,normalized growth,"locus YLR027C, strain aat2, active compounds read low",1.01
same,normalized growth,"locus YLR039C, strain RIC1, active compounds read low",1.15
same,normalized growth,"locus YLR058C, strain SHM2, active compounds read low",0.989
same,normalized growth,"locus YLR102C, strain apc9, active compounds read low",0.973
same,normalized growth,"locus YLR221C, strain rsa3, active compounds read low",1.02
same,normalized growth,"locus YLR258W, strain gsy2, active compounds read low",1.01
same,normalized growth,"locus YLR262C, strain YPT6 (second series), active compounds read low",1.22 [resistant] (active)
same,normalized growth,"locus YLR262C, strain YPT6, active compounds read low",1.07
same,normalized growth,"locus YLR268W, strain sec22, active compounds read low",0.954
same,normalized growth,"locus YLR320W, strain mms22, active compounds read low",1.02
same,normalized growth,"locus YLR330W, strain CHS5, active compounds read low",0.991
same,normalized growth,"locus YLR342W, strain FKS1 (second series), active compounds read low",1.03
same,normalized growth,"locus YLR342W, strain FKS1, active compounds read low",1.01
same,normalized growth,"locus YLR357W, strain rsc2, active compounds read low",1.01
same,normalized growth,"locus YLR370C, strain arc18, active compounds read low",1
same,normalized growth,"locus YLR371W, strain rom2, active compounds read low",0.955
same,normalized growth,"locus YLR384C, strain iki3, active compounds read low",1.01
same,normalized growth,"locus YLR418C, strain cdc73, active compounds read low",1
same,normalized growth,"locus YML016C, strain PPZ1, active compounds read low",0.999
same,normalized growth,"locus YML032C, strain rad52, active compounds read low",1.03
same,normalized growth,"locus YML120C, strain ndi1, active compounds read low",1.02
same,normalized growth,"locus YML124C, strain tub3, active compounds read low",0.983
same,normalized growth,"locus YMR058W, strain fet3, active compounds read low",1.01
same,normalized growth,"locus YMR078C, strain ctf18, active compounds read low",0.997
same,normalized growth,"locus YMR125W, strain sto1, active compounds read low",1.02
same,normalized growth,"locus YMR129W, active compounds read low",1
same,normalized growth,"locus YMR205C, strain PFK2, active compounds read low",1.01
same,normalized growth,"locus YMR223W, strain ubp8, active compounds read low",0.995
same,normalized growth,"locus YMR231W, strain pep5, active compounds read low",0.996
same,normalized growth,"locus YMR307W, strain GAS1, active compounds read low",1.07
same,normalized growth,"locus YNL067W, strain RPL9B, active compounds read low",1
same,normalized growth,"locus YNL071W, strain lat1, active compounds read low",1
same,normalized growth,"locus YNL209W, strain ssb2, active compounds read low",1.02
same,normalized growth,"locus YNL233W, strain BNI4, active compounds read low",1.01
same,normalized growth,"locus YNL248C, strain rpa49, active compounds read low",1.02
same,normalized growth,"locus YNL250W, strain rad50, active compounds read low",0.977
same,normalized growth,"locus YNL271C, strain bni1, active compounds read low",0.977
same,normalized growth,"locus YNL298W, strain CLA4, active compounds read low",0.968
same,normalized growth,"locus YNL307C, strain MCK1, active compounds read low",0.978
same,normalized growth,"locus YNL322C, strain KRE1 (second series), active compounds read low",1.01
same,normalized growth,"locus YNL322C, strain KRE1, active compounds read low",0.989
same,normalized growth,"locus YNR049C, strain mso1, active compounds read low",1.01
same,normalized growth,"locus YNR052C, strain pop2, active compounds read low",0.966
same,normalized growth,"locus YOL012C, strain htz1",0.865
same,normalized growth,"locus YOL147C, strain pex11, active compounds read low",0.994
same,normalized growth,"locus YOR001W, strain rrp6, active compounds read low",1.01
same,normalized growth,"locus YOR061W, strain CKA2, active compounds read low",0.985
same,normalized growth,"locus YOR069W, strain VPS5, active compounds read low",0.981
same,normalized growth,"locus YOR070C, strain gyp1, active compounds read low",1.02
same,normalized growth,"locus YOR080W, strain dia2, active compounds read low",1
same,normalized growth,"locus YOR083W, strain WHI5, active compounds read low",1.01
same,normalized growth,"locus YOR106W, strain vam3, active compounds read low",1.04
same,normalized growth,"locus YOR136W, strain idh2, active compounds read low",0.977
same,normalized growth,"locus YOR144C, strain elg1, active compounds read low",0.977
same,normalized growth,"locus YOR184W, strain ser1, active compounds read low",0.957
same,normalized growth,"locus YOR265W, strain rbl2, active compounds read low",1
same,normalized growth,"locus YOR270C, strain vph1, active compounds read low",0.999
same,normalized growth,"locus YOR290C, strain snf2, active compounds read low",0.991
same,normalized growth,"locus YOR316C, strain cot1, active compounds read low",0.983
same,normalized growth,"locus YPL051W, strain arl3, active compounds read low",1.02
same,normalized growth,"locus YPL078C, strain atp4, active compounds read low",1.01
same,normalized growth,"locus YPL106C, strain sse1, active compounds read low",1.06
same,normalized growth,"locus YPL240C, strain hsp82, active compounds read low",1.01
same,normalized growth,"locus YPL241C, strain CIN2, active compounds read low",0.981
same,normalized growth,"locus YPR119W, strain clb2, active compounds read low",0.979
same,normalized growth,"locus YPR141C, strain kar3, active compounds read low",0.963
same,normalized growth,"locus YPR163C, strain tif3, active compounds read low",0.992
same,normalized growth,"locus YPR167C, strain met16, active compounds read low",1
same,normalized growth,"strain wtn01, active compounds read low",0.935
